The record followed here is the supplement of paper PMC12532568.

Molecules are shown by their SMILES. Where a name gives a salt, the structure may show the parent alone.

In the assay the test system is Danio rerio larvae Tg(actc1b:ZsGreen-LC3), 3 dpf. Kind of assay: LC3 puncta relative area vs vehicle, with NH4Cl (autophagic flux) (log2 fold change); higher = more autophagy. As to conditions: 10 µM; treatment time 16 h; NH4Cl: + 100 mM, 4 h. On the procedure:
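Transgenic Tg(actc1b:ZsGreen-map1lc3) zebrafish larvae (2 dpf) were treated for 16 h with Tocris library compounds at 10 µM (n = 12 larvae per compound). Skeletal-muscle LC3 puncta area relative to body area was measured by high-content confocal imaging before and after 4 h of 100 mM NH4Cl (autophagic flux), normalised to vehicle (DMSO), and reported as log2 fold change.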
As to `c1ccc2c(c1)[I+]c1ccccc1-2` [Diphenyleneiodonium chloride], the “LC3 puncta (log2)” value came out at 0.545.

Regarding `C=CCN1CC[C@]23c4c5ccc(O)c4O[C@H]2C(=O)CC[C@@]3(O)[C@H]1C5` [Naloxone hydrochloride], the “LC3 puncta (log2)” value is 0.232.

For the molecule `c1ccc2sc(C3(N4CCCCC4)CCCCC3)cc2c1` [BTCP maleate], the “LC3 puncta (log2)” value amounted to 0.575.

As for `Fc1ccc(C(OCCN2CCN(CCCc3ccccc3)CC2)c2ccc(F)cc2)cc1`, the “LC3 puncta (log2)” value is 0.781.

With `CC(C)C[C@H]1C(=O)N2CCC[C@H]2[C@]2(O)O[C@](NC(=O)[C@@H]3C=C4c5cccc6[nH]c(Br)c(c56)C[C@H]4N(C)C3)(C(C)C)C(=O)N12` [Bromocriptine mesylate], the “LC3 puncta (log2)” value stood at 0.623.

Turning to `CS(=O)(=O)Nc1ccc(Cc2noc(-c3ccc4[nH]cc(CCN)c4c3)n2)cc1`, the “LC3 puncta (log2)” value turned out to be 0.382.

In the case of `Oc1ccc2c3c1O[C@H]1c4[nH]c5ccccc5c4C[C@@]4(O)[C@@H](C2)N(CC2CC2)CC[C@]314` [Naltrindole hydrochloride], the “LC3 puncta (log2)” value was found to be 0.551.

Turning to `C(=C\c1ccccc1)/CN1CCN(CCOC(c2ccccc2)c2ccccc2)CC1`, the “LC3 puncta (log2)” value was determined as 0.791.

`S=C(NC1CCCCC1)N1CCC(c2cnc[nH]2)CC1` [Thioperamide]: the “LC3 puncta (log2)” value is 0.48.

On to `c1ccc(CCCN2CCN(CCOC(c3ccccc3)c3ccccc3)CC2)cc1`, for which the “LC3 puncta (log2)” value was 0.346.

As to `CCCN(C/C=C/I)C1CCc2ccc(O)cc2C1` (configuration not stated) [7-Hydroxy-PIPAT maleate], the “LC3 puncta (log2)” value stood at 0.264.

On to `Cc1ccc(C[N+](C)(C)C)o1` [5-Methylfurmethiodide], for which the “LC3 puncta (log2)” value stood at 0.316.

With `S=C=Nc1cccc(C2(N3CCCCC3)CCCCC2)c1` [Metaphit], the “LC3 puncta (log2)” value is 0.576.

As to `c1ccc2c(c1)OCC(C1=NCCN1)O2` (configuration not stated) [Idazoxan hydrochloride], the “LC3 puncta (log2)” value amounted to 0.662.

As to `CO[C@]12C[C@@H](COC(=O)c3cncc(Br)c3)CN(C)[C@@H]1Cc1cn(C)c3cccc2c13` [Nicergoline], the “LC3 puncta (log2)” value was 0.397.

Take `CN1[C@@H]2CC[C@H]1C[C@@H](OC(=O)c1cc(Cl)cc(Cl)c1)C2`: the “LC3 puncta (log2)” value stood at 0.686.

Turning to `Cn1cnc(CCN)c1` [N?-Methylhistamine dihydrochloride], the “LC3 puncta (log2)” value worked out at 0.559.

In the case of `O=C(O)Cc1cccnc1C(=O)O` [Homoquinolinic acid], the “LC3 puncta (log2)” value worked out at 0.499.

Turning to `O=C(O)/C=C/CO` [trans-4-Hydroxycrotonic acid], the “LC3 puncta (log2)” value is 0.0547.

With `N[C@@]1(C(=O)O)CC[C@@H](C(=O)O)C1`, the “LC3 puncta (log2)” value was 0.292.

Consider `CN1C(=O)CCS(=O)(=O)C1c1ccc(Cl)cc1` (configuration not stated) [Chlormezanone], for which the “LC3 puncta (log2)” value stood at 0.287.

Consider `CCCCCCC[n+]1ccc(-c2cc[n+](CCCCCCC)cc2)cc1` [DHBP dibromide], for which the “LC3 puncta (log2)” value worked out at 0.343.

In the case of `CN(C(=O)Cc1ccc(Cl)c(Cl)c1)[C@H](CN1CCCC1)c1ccccc1` [ICI 199,441 hydrochloride], the “LC3 puncta (log2)” value is 0.486.

As to `CC(=O)N1CC[N+](C)(C)CC1` [4-Acetyl-1,1-dimethylpiperazinium iodide], the “LC3 puncta (log2)” value was found to be 0.151.

For `N[C@@H](Cn1oc(=O)[nH]c1=O)C(=O)O` [L-Quisqualic acid], the “LC3 puncta (log2)” value turned out to be 0.686.

As to `O=C(Cc1ccc(Cl)c(Cl)c1)N1CCCCC1CN1CCCC1` (configuration not stated), the “LC3 puncta (log2)” value is 0.493.

As to `Cc1cc(C)cc(C(=O)OC2C[C@H]3CC[C@@H](C2)N3C)c1` (some centres not stated) [Tropanyl-3,5-dimethylbenzoate], the “LC3 puncta (log2)” value was found to be 0.418.
